The text below walks through data of PubChem BioAssay (NCATS).

Inconclusive results are not listed. Calls of active or inactive are those of the source. Unless noted, calls come from the whole dose curve; as a rule, active = well fitted curve in the direction sought with a large enough effect; inconclusive = small, poorly fitted or top-dose-only effect, or another doubt; inactive = no such curve, though single readings can be large; an effect the other way counts as inactive or inconclusive.

Test [1] can be described thus: Quantitative high throughput screen for delayed death inhibitors of the malarial parasite plastid, 96 hour incubation (AID 488745). Note: nearly all actives have a fitted effect of over 70% in size. Note: potency is the fitted concentration of half-maximal effect. In short, it runs like this: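 Decreased firefly luciferase luminescence indicates inhibited growth of reporter-integrated P. falciparum after two generations (96 h, 37 C, 5% CO2). Infected erythrocytes at 0.1% parasitemia, 2% hematocrit, in Albumax-supplemented RPMI 1640.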

Test [2] can be described thus: Quantitative high throughput screen for delayed death inhibitors of the malarial parasite plastid, 48 hour incubation (AID 488752). Note: nearly all actives have a fitted effect of over 65% in size. Note: potency is the fitted concentration of half-maximal effect. Summed up: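 One-generation (48 h) growth assay: a decrease in luciferase signal from an integrated reporter in P. falciparum-infected red cells (0.1% parasitemia, 2% hematocrit) after compound exposure at 37 C indicates parasite inhibition.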

The target in test [3] is Thioredoxin reductase 1, cytoplasmic (Rattus norvegicus) (UniProt O89049). The test can be described thus: qHTS Assay for Substrates of Mammalian Selenoprotein Thioredoxin Reductase 1 (TrxR1) (AID 488772).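 Note: series mostly up to about 57 µM; 0% is about no effect; a drop in NADPH fluorescence below the no-compound background marks a TrxR1 substrate.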 Summed up:
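In this dual-purpose format, potential substrates are identified from the first fluorescence read after selenite addition, not from the 8-minute delta. Rat enzyme is preincubated with NADPH and then with compound at ~22 deg C.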
Background: Quantitative high-throughput screening tests each substance at several concentrations.

Test [4] shares this target. Briefly: qHTS Assay for Inhibitors of Mammalian Selenoprotein Thioredoxin Reductase 1 (TrxR1) (AID 488773). Note: nearly all actives have a fitted effect of over 40% in size. Note: potency is the fitted concentration of half-maximal effect. To be noted: Potency: inhibition. In short, it runs like this:
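Inhibition is scored from the loss of NADPH fluorescence between first and last reads of an 8-min kinetic run. Selenite (400 uM) was the substrate, added after 15 min compound preincubation at room temperature.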

Test [5] addresses Flap endonuclease 1 (Homo sapiens) (UniProt P39748). Briefly: qHTS Validation Assay for the Inhibitors of Human Flap endonuclease 1 (FEN1) (AID 488816). Note: % is set by controls: 0 for no effect and ±100 for the full control effect. Summed up: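 Enzyme reagent 10 nM; cpds pinned; 15 min RT preinc.; substrate 50 nM final; reads t=0 and 15 min; no-enzyme buffer wells as neg. control; normalized data, 4-parameter Hill fit.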
In test [6] the target is M-phase phosphoprotein 8 (Homo sapiens) (UniProt Q99549). Briefly: qHTS Validation Assay for Inhibitors for MPP8 Chromodomain Interactions with Methylated Histone Tails (AID 488949). Note: nearly all actives have a fitted effect of over 55% in size. Note: potency is the fitted concentration of half-maximal effect. Summed up: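 50 nM MPP8 + 50 nM b-H3K9me3 peptide, PBS pH 7.4/0.01% Tween-20, 30 min RT; + cpd 30 min RT; + AlphaScreen donor/Ni-chelate acceptor beads 10 ug/mL final, 30 min dark; luminescence read.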

The target of test [7] is Chromobox protein homolog 1 (Homo sapiens) (UniProt P83916). Briefly: qHTS Validation Assay for Inhibitors of HP1-beta Chromodomain Interactions with Methylated Histone Tails (AID 488953). Note: nearly all actives have a fitted effect of over 50% in size. Note: potency is the fitted concentration of half-maximal effect. Summed up: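 AlphaScreen proximity signal from streptavidin donor and nickel chelate acceptor beads (final 10 ug/mL) after 30 min dark incubation. Compounds had 30 min at room temperature with preformed complex of 50 nM HP1-beta and 50 nM b-H3(1-18)K9me3 in PBS pH 7.4 with 0.01% Tween-20.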

For test [8], the target named is Methanococcus maripaludis chaperonin (MmCpn) (UniProt Q6LX38). The test can be described thus: High-Throughput Screening for Modulators of Cytosolic Chaperonin Activity: MmCpn Primary Screen (AID 488978).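 Note: 50 nM MmCpn enzyme hydrolysing 30 µM ATP at 37 °C; 0% is about no effect.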 Summed up:
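Steps: chaperonin 50 nM final; add compound, 5 min RT; start with ATP, 30 uM final; hold 10 min at 37C; add ADP Transcreener HTRF reagent, 5 min; read ex 320, em 590 and 665 nm.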

Test [9] deals with Transient receptor potential cation channel subfamily V member 1 (Homo sapiens) (UniProt Q8NER1). The test can be described thus: HTS Assay for Compounds that Act as Enhancers of the Vanilloid Receptor 1 (AID 488979). Note: 0% is about no effect. Summed up:
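TRPV1 cells loaded with Fluo-8 calcium dye; compound added and Ca2+ signal (ex 480/em 520 nm) followed 3 min, then capsaicin at EC20 added and read 2 more min to detect enhancement.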

Test [10] concerns the target D(1A) dopamine receptor (Homo sapiens) (UniProt P21728). The test can be described thus: HTS Assay for Allosteric Agonists of the Human D1 Dopamine Receptor: Primary Screen for Agonists (AID 488981). Note: 0% is about no effect. In short, it runs like this: (§1)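 Tetracycline-induced HEK293 Trex D1 cells with forced coupling to calcium, loaded with no-wash calcium dye; kinetic fluorescence read 180 s after compound addition for agonism, then a further 180 s after an EC20 dopamine challenge for potentiation.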

The target is the same in test [11]. Briefly: HTS Assay for Allosteric Agonists of the Human D1 Dopamine Receptor: Primary Screen for Potentiators (AID 488982). Note: 0% is about no effect. In short, it runs like this: as §1
Test [12] shares this target. The test can be described thus: HTS Assay for Allosteric Agonists of the Human D1 Dopamine Receptor: Primary Screen for Antagonists (AID 488983).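 Note: calcium flux response to an EC80 dopamine challenge measured with no-wash dye; nearly all actives have a fitted effect of over 65% in size.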 Note: potency is the fitted concentration of half-maximal effect. In short, it runs like this:
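Calcium-flux read-out in inducible HEK293 T-REx cells expressing D1, dye-loaded 30–90 min at room temperature. Kinetic reads: 180 s after compound (agonist phase), then 180 s after an EC80 dopamine challenge.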

Test [13] is described as follows: Validation screen for small molecules that induce genotoxicity in human embryonic kidney (HEK293T) cells expressing luciferase-tagged ELG1 (AID 493106). Note: 0% is about no effect. In short, it runs like this: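 ELG1-luciferase reporter readout (ONE-Glo, 30 min, room temperature) after 16 hr compound treatment at 37 °C of HEK293T cells at 2,000 per well. Rising luminescence flags genotoxic stress.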

In test [14] the target is Thyrotropin-releasing hormone receptor (Homo sapiens) (UniProt P34981). The test can be described thus: qHTS for Small Molecule Agonists and Allosteric Enhancers of Human TRH Receptor: Validation Screen for Agonists (AID 493127;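 active = calcium activation more than 3 SD above the typical response in the agonist read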;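 note: intracellular calcium rise by fluo-8 fluorescence before TRH EC20 addition; 0% is about no effect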). Conditions: TRH receptor agonist cell assay; at 2 µM; stronger effect = higher value. Summed up: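 Compound-evoked intracellular calcium release in fluo-8-loaded TRHR cells, read kinetically on FDSS (Ex 480/Em 530, 1 s/cycle) after 23 nL pintool transfer. Agonist phase preceded 10 nM TRH EC20 addition.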

Test [15] is described as follows: qHTS for Inhibitors of Cell Surface uPA Generation: Validation Assay (AID 493164).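 Note: RAW 264.7 macrophage cells exposed to compound for 18 h; 0% is about no effect.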 In short, it runs like this:
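ATP-Lite luminescence read-out: ATP remains high when uPA activity-dependent LF translocation into the cytoplasm is blocked. RAW 264.7 cells, 18 h compound exposure at 37 C; 7-point titration, 2.45 nM to 38.3 uM final.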

Test [16] deals with ATPase family AAA domain-containing protein 5 (Homo sapiens) (UniProt Q96QE3). The test can be described thus: Validation screen for small molecules that inhibit ELG1-dependent DNA repair in human embryonic kidney (HEK293T) cells expressing luciferase-tagged ELG1 (AID 493107).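 Note: series mostly up to about 46 µM; % is set by controls: 0 for no effect and ±100 for the full control effect; inhibitors lower the ELG1-luciferase luminescence signal; nearly all actives have a fitted effect of over 70% in size.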 Summed up:
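Luciferase read-out, ONE-Glo, 30 min at room temperature, follows 16 h co-exposure at 37 C of compound and the DNA-damaging agent 5-fluorouridine. Cells: HEK293T with ELG1-luciferase fusion, 2,000 per well, DMSO as vehicle.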

The nature of test [17]: Nrf2 qHTS screen for inhibitors: Validation (AID 493153; active = well fitted inhibition curve with a large enough effect in the main read-out, with a control signal flat, not every such curve was filed as active). Conditions: Potency: luciferase luminescence; viability change: measured here: cytotoxicity max response. Summed up:
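Concentration-response on A549 ARE_Fluc reporter cells exposed 18-24 h at 37 C, 5% CO2. Cytotoxicity read first by CellTiter-Fluor fluorescence (Ex 405/Em 525), then Nrf2 inhibition by BugLite luminescence after 15 min.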

Test [18] has as its target Tyrosyl-DNA phosphodiesterase 1 (Homo sapiens) (UniProt Q9NUW8). The test can be described thus: Confirmation Assay for Inhibitors of Tyrosyl-DNA Phosphodiesterase (TDP1) (AID 489007). Note: potency is the fitted concentration of half-maximal effect; nearly all actives have a fitted effect of over 40% in size. Conditions: recombinant human TDP1 enzymatic activity, dose-response. Summed up:
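AlphaScreen assay of tyrosine-FITC cleavage from a biotinylated DNA substrate (15 nM) by E. coli-expressed human Tdp1 (1 nM). Sequence: compound preincubation 15 min, reaction 5 min, bead detection 10 min, all at room temperature. No-enzyme wells give maximum signal.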

Test [19] deals with ATP-dependent 6-phosphofructokinase (Trypanosoma brucei brucei) (UniProt O15648). The test can be described thus: qHTS Assay to Find Inhibitors of T. brucei phosphofructokinase: hit validation (AID 492961).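 Note: luminescence reports ADP formed as PFK phosphorylates fructose-6-phosphate with ATP; series mostly up to about 51 µM; % is set by controls: 0 for no effect and ±100 for the full control effect.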 Summed up: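 Inhibition of parasite PFK is measured as reduced ADP formation, quantified via luciferase after ATP depletion. Assay used 0.1 mM ATP, 0.5 mM F6P, 1.25 nM enzyme, 45 min incubation.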

Test [20] has as its target Thyrotropin receptor (Homo sapiens) (UniProt P16473). The test can be described thus: qHTS Assay for Antagonists of the Thyroid Stimulating Hormone Receptor (AID 488980). Note: series mostly up to about 58 µM; 0% is about no effect. Summed up: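 Readout is cAMP by HTRF competition between cellular cAMP and cAMP-d2 for a cryptate-labelled antibody. Antagonism was assessed in TSHR-transfected HEK293 cells stimulated with 4 nM TSH (EC80, final) in the presence of RO 20-1724.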

Chain of Thyrotropin-releasing hormone receptor (Homo sapiens) (P34981 whole entry, looked up): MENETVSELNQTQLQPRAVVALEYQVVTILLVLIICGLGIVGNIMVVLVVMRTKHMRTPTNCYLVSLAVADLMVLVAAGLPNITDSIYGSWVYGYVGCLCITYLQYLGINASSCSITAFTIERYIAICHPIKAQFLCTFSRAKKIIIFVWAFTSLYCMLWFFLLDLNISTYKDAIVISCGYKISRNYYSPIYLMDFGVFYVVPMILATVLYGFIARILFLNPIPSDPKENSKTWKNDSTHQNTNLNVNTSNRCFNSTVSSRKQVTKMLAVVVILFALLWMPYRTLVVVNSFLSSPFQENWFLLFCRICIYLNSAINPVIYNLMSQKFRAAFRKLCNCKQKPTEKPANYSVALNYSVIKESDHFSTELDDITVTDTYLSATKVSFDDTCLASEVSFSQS
Chain of Flap endonuclease 1 (Homo sapiens) (P39748 whole entry, looked up): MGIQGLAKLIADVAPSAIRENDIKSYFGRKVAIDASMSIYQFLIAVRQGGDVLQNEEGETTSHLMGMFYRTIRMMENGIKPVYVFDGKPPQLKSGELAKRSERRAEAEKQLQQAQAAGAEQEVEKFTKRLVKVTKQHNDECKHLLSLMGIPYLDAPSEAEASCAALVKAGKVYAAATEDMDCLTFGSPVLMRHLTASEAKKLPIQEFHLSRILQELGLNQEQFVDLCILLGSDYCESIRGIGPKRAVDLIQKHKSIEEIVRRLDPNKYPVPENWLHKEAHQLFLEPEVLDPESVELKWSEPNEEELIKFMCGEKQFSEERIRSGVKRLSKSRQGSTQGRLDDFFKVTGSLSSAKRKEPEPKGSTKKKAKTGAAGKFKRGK
Chain of Chromobox protein homolog 1 (Homo sapiens) (P83916 whole entry, looked up): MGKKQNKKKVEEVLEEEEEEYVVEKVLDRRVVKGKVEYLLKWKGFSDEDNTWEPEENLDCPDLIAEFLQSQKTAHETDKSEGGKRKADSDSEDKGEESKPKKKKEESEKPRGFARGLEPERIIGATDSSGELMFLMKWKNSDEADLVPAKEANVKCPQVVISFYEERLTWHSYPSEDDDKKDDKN
Chain of M-phase phosphoprotein 8 (Homo sapiens) (Q99549 whole entry, looked up): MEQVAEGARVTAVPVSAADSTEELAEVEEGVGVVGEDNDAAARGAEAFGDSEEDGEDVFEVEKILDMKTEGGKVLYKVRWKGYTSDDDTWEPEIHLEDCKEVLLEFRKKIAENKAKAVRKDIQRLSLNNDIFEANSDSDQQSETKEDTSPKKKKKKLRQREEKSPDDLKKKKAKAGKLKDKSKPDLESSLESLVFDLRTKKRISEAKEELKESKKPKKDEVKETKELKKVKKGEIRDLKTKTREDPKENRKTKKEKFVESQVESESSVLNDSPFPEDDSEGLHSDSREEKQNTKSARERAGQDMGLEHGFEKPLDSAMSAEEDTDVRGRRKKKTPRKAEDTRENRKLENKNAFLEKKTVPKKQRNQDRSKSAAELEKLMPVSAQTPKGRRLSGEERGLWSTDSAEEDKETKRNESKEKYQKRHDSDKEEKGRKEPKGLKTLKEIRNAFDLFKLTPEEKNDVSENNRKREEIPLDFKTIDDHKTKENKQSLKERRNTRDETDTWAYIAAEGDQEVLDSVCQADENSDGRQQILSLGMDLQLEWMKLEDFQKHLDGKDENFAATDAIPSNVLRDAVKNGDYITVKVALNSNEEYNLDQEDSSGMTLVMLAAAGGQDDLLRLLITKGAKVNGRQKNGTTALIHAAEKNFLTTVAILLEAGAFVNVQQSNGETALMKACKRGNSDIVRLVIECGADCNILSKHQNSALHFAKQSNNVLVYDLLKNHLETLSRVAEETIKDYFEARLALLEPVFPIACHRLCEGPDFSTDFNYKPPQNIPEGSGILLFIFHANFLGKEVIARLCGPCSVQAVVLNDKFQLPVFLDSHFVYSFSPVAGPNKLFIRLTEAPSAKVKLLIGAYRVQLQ
Chain of ATPase family AAA domain-containing protein 5 (Homo sapiens) (Q96QE3 whole entry, looked up, the tested form may be a part): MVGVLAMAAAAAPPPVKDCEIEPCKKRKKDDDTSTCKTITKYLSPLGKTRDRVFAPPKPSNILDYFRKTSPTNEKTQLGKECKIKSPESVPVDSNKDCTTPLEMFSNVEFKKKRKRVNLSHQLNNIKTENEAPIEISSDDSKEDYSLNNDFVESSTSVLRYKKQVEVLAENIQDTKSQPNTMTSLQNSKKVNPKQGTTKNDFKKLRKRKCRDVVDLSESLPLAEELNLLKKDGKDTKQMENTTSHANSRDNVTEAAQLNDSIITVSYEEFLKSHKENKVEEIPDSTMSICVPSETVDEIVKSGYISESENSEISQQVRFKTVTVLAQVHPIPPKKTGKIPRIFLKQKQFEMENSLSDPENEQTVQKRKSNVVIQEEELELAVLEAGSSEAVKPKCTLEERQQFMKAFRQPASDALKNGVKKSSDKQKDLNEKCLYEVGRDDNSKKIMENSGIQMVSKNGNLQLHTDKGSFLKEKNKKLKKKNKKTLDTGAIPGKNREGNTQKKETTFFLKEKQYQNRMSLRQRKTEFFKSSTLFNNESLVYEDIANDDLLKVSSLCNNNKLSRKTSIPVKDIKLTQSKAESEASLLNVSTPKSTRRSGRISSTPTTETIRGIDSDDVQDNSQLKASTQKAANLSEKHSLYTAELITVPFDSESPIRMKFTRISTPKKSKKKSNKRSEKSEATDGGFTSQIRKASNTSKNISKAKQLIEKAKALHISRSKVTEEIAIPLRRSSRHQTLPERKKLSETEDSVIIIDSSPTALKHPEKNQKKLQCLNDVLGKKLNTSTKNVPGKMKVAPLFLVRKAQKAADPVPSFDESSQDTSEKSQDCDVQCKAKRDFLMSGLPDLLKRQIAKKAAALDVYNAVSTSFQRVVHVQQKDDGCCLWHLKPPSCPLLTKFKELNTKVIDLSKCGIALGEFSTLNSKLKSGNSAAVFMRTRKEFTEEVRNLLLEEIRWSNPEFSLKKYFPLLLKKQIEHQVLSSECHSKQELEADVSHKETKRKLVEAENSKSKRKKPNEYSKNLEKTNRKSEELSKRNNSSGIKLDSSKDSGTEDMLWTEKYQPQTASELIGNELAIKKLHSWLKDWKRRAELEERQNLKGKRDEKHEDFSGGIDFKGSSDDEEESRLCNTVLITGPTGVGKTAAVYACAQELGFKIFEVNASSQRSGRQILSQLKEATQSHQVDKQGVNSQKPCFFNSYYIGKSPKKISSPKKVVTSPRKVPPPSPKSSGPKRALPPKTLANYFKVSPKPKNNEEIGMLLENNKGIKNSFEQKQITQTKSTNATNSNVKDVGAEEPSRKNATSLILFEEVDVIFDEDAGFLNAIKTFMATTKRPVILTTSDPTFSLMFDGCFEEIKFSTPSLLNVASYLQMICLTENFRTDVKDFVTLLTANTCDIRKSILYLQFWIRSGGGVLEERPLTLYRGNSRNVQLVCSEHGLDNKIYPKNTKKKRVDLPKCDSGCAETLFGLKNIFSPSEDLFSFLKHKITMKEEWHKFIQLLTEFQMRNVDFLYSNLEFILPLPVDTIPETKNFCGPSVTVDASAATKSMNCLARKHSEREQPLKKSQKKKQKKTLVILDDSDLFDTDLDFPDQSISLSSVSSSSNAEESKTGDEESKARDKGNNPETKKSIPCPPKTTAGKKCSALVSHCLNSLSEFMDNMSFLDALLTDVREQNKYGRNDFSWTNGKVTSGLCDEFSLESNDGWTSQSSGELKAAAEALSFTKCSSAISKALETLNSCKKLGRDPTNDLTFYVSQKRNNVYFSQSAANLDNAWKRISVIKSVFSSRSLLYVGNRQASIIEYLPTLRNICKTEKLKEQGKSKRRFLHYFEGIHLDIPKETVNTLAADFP
Chain of D(1A) dopamine receptor (Homo sapiens) (P21728 whole entry, looked up): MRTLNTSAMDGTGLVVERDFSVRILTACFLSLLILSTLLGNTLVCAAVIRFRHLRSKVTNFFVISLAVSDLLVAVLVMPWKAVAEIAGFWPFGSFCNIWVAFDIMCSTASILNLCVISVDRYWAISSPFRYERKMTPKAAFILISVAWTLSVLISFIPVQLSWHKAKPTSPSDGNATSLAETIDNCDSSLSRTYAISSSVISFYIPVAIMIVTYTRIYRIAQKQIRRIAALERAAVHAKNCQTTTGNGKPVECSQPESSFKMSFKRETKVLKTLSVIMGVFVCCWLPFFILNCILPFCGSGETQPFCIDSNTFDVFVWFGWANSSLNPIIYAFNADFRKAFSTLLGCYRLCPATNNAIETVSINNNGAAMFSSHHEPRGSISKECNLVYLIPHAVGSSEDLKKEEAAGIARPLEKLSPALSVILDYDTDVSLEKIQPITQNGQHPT
Chain of Transient receptor potential cation channel subfamily V member 1 (Homo sapiens) (Q8NER1 whole entry, looked up): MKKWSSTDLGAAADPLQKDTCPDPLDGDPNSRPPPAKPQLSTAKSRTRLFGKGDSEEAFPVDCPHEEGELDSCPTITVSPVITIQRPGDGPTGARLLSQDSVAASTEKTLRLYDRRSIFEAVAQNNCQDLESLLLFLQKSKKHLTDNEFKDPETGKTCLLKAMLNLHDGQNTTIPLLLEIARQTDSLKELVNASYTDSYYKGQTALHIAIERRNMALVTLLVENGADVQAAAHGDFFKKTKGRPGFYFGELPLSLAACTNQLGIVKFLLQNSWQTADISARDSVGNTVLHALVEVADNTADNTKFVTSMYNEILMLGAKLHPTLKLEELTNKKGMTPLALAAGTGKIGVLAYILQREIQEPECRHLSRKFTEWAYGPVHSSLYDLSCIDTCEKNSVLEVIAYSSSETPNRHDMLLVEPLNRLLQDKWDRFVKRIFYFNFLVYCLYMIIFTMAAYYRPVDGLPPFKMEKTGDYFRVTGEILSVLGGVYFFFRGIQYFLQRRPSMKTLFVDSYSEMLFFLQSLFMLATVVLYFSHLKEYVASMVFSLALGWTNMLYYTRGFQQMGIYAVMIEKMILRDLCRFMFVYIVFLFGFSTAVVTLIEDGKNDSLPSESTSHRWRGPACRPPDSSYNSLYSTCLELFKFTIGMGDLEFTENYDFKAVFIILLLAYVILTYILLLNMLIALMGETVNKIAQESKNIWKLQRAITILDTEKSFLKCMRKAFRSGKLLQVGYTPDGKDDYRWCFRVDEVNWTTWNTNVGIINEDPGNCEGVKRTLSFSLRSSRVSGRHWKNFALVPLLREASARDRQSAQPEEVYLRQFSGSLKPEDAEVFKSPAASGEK

`C[Se]C[C@H](N)C(=O)O`: the Potency entry in test [1], in test [2], in [4], in [5], in test [6] and in test [7] was “inactive” throughout. Moreover, the Potency entry in test [10], in test [11], in test [12] and in [13] was “inactive” in each case. Besides, the compound was called inactive in test [3], in test [8], in test [9] and in test [15]. In addition, in [14], the activation was 0.188% (inactive).
With `CCCN(CCC)C1CCc2cccc(O)c2C1` (stereo not given), the Potency result in test [1], in test [2], in test [4], in [5], in test [6] and in test [7] was “inactive” in each case. Moreover, the Potency entry in [10], in test [11], in [12], in test [13], in [16] and in test [17] was “inactive” in each case. For the same compound, the result in [3], in test [8], in test [9] and in [15] was inactive. Moreover, the activation in test [14] is 1.12% (inactive). Further, the viability change in test [17] turned out to be 4.06%.
With `CCCN(CCC)CCc1c[nH]c2ccc(C(N)=O)cc12`, the Potency result in test [1], in test [2], in test [4], in [5], in test [6] and in test [7] was “inactive” each time. In addition, the Potency entry in test [10], in [12], in test [13], in test [16] and in test [17] was “inactive” throughout. The result in [3], in test [8], in test [9] and in test [15] was inactive. In addition, the activation in test [14] was 0% (inactive). Also, in test [17], the viability change amounted to 1.24%.
In the case of `O=C(O)c1cc[c]([Hg][Cl])cc1`, the Potency is 2.08 µM (active) in test [1]; 4.15 µM (active) in test [2]; 0.299 µM (active) in [4]; 5.32 µM (active) in [6]; 39.8 µM (active) in [7]; 56.2 µM (active) in [18]. For the same compound, the call in [3], in test [8], in [9] and in test [15] was inactive. Besides, the Potency result in [5], in [10], in [11], in test [12] and in test [17] was “inactive” each time. Moreover, the activation in [14] was 1.5% (inactive). In addition, the viability change in [17] was -2.02%.
Consider `C=CCN1CCC23c4c5ccc(O)c4O[C@H]2C(=O)CC[C@@]3(O)C1C5` (stereo not given in full), for which the Potency result in [1], in [2], in test [4], in test [5], in test [6] and in [7] was “inactive” each time. In addition, the Potency entry in [10], in [11], in [12], in [19], in test [16] and in [17] was “inactive” each time. Further, the compound was called inactive in test [3], in test [8], in test [9] and in test [15]. Moreover, in test [17], the viability change turned out to be 2.4%.
For the compound `N[C@@H](Cn1oc(=O)[nH]c1=O)C(=O)O`, the Potency entry in test [1], in test [2], in [4], in test [5], in [6] and in [7] was “inactive” throughout. In addition, the Potency entry in test [10], in test [11], in test [12], in test [13], in test [16] and in test [17] was “inactive” in each case. Besides, the outcome in test [3], in test [8], in test [9], in test [20] and in test [15] was inactive. For the same compound, the activation in test [14] is -0.562% (inactive). In addition, the viability change in test [17] is -3.31%.
In the case of `CCCN(CCC)CCc1ccc(O)c(O)c1`, the Potency result in [1], in test [2], in test [4], in [5], in test [6] and in [7] was “inactive” each time. For the same compound, the Potency result in test [10], in test [11], in test [13] and in test [16] was “inactive” in each case. Further, the call in test [3], in [8], in [9], in test [20] and in [15] was inactive. The Potency in test [12] is 1.78 µM (active). Further, in [14], the activation is -3.94% (inactive).
